# Source: PubChem BioAssay (EPA / NIEHS)
# Values joined by “and” are separate entries in the source; they are usually repeats but may differ in a detail not shown here. Equal entries are not always repeated. Some structures have more than one record in an assay (separate samples or runs), and their calls can disagree. Active and inactive are the calls of the source. How the source made its calls: active means hit-call score of the fitted dose curve at least 0.9, where 1 is the maximum; inactive means score below 0.9.
# Read-out: Intercellular Adhesion Molecule 1 (ICAM1), ICAM1 (gene 3383)
# Assay: BSK_hDFCGF_ICAM1: BioMAP Diversity Plus: hDFCGF Assay for Intercellular Adhesion Molecule 1 (ICAM1) Biomarker Activity (AID 2284287)
# Settings: primary human foreskin fibroblasts
# Experimental: BSK_hDFCGF is a cell-based, multiplexed-readout assay that uses foreskin fibroblast, a human skin primary cell, with measurements taken at 24 hours after chemical dosing in a 96-well plate.BSK_hDFCGF_ICAM1 is an assay component measured in the BSK_hDFCGF assay. It measures ICAM-1 antibody related to regulation of gene expression using ELISA technology.Data from the assay component BSK_hDFCGF_ICAM1 was analyzed at the endpoint, BSK_hDFCGF_ICAM1, in the positive analysis fitting direction relative to DMSO as the negative control and baseline of activity. Using a type of binding reporter, gain or loss-of-signal activity can be used to understand protein changes. To generalize the intended target to other relatable targets, this assay endpoint is annotated to the 'cell adhesion molecules' intended target family, where the subfamily is 'Immunoglobulin CAM'.
# The levels of cell surface (or secreted, indicated by the prefix "s") biomarker endpoints were measured by ELISA. Overt cytotoxicity to cells in confluent adherent cultures (all systems other than the BT system) was assessed by measuring total protein levels using sulforhodamine B (SRB) staining in parallel cultures at the time of biomarker measurements, indicated as SRB endpoints. For proliferation assays for adherent cell types, individual cell types are cultured at sub-confluence and relative cell numbers quantified by SRB staining at time points optimized for each system (48 h: 3C and CASM3C systems; 72 h: BT and HDF3CGF systems; 96 h: SAg system). SRB was performed by staining cells with 0.1% SRB after fixation with 10% TCA and reading wells at 560 nm.Viability and proliferation of PBMC (T cells) was quantified by Alamar Blue reduction for the SAg and BT systems. For PBMC viability (referred to as PBMC Cytotoxicity within the assay endpoint names), cells were plated (75,000/well in a 96-well plate) and then chemical samples added for 1 h before addition of activators, SEB and TSST-1 (20 ng/mL final concentration each). Cells were incubated for 90 h. Then, Alamar Blue (20 uL/well) (Invitrogen, Cat DAL1100) was added for 6 h, and the plates were read with a fluorescence microplate reader at 546/580 nm (excitation/emission). For PBMC proliferation, cells were plated and activated as above but incubated for only 16 h prior to addition of Alamar Blue. Plates were read after 6 h.
SMILES,outcome,AC50
CN(CCO)S(=O)(=O)C(F)(F)C(F)(F)C(F)(F)C(F)(F)C(F)(F)C(F)(F)C(F)(F)C(F)(F)F,inactive,
O=C(CC(=O)C(F)(F)C(F)(F)C(F)(F)F)c1cccs1,inactive,
C=CC(=O)OCCC(F)(F)C(F)(F)C(F)(F)C(F)(F)C(F)(F)C(F)(F)C(F)(F)C(F)(F)F,inactive,1.19 µM (active)
OCC(F)(F)C(F)(F)C(F)(F)C(F)(F)C(F)(F)C(F)(F)C(F)(F)C(F)(F)C(F)(F)C(F)(F)C(F)(F)F,inactive,
Oc1c(Cl)cc(Cl)cc1Sc1cc(Cl)cc(Cl)c1O,,2.56 µM (active) and 2.73 µM (active)
O=C(O)CCC(F)(F)C(F)(F)C(F)(F)C(F)(F)C(F)(F)C(F)(F)F,inactive,
O=P(O)(O)CCC(F)(F)C(F)(F)C(F)(F)C(F)(F)C(F)(F)C(F)(F)C(F)(F)C(F)(F)F,inactive,25.7 µM (active)
Oc1ccc(Cc2ccccc2O)cc1,inactive,
O=C(O)CCC(F)(F)C(F)(F)C(F)(F)C(F)(F)C(F)(F)F,inactive,
O=C(O)C(F)(F)OC(F)(F)C(F)(F)OC(F)(F)C(F)(F)OC(F)(F)C(F)(F)C(F)(F)C(F)(F)F,,19.7 µM (active) and 17.2 µM (active)
CN(Cc1cnc2nc(N)nc(N)c2n1)c1ccc(C(=O)N[C@@H](CCC(=O)O)C(=O)O)cc1,inactive,
CCCCCCCCCCCC,,11.7 µM (active) and 10.3 µM (active)
O=P(O)(O)CCC(F)(F)C(F)(F)C(F)(F)C(F)(F)C(F)(F)C(F)(F)F,inactive,
O=S(=O)(O)C(F)(F)C(F)(F)C(F)(F)C(F)(F)C(F)(F)C(F)(F)C(F)(F)C(F)(F)C(F)(F)C(F)(F)F,inactive,
O=C1NS(=O)(=O)c2ccccc21,inactive,
